# Article PMC4336329 (PLoS ONE, 2015)
# Hit rate of the full screen: of about 310,000 compounds, about 2,200 (0.71%) showed an effect of 50% or more. Effects have a minus sign here. What follows is part of a selection rich in strong results, with near analogues and random picks from the rest.
# Biological target: human ether-à-go-go-related gene (hERG) potassium channel (human, UniProt Q12809)
# Experiment: primary screen, population patch clamp on CHO cells stably expressing hERG; higher = less effect of the substance
# human ether-à-go-go-related gene (hERG) potassium channel, sequence (Q12809 whole entry, looked up): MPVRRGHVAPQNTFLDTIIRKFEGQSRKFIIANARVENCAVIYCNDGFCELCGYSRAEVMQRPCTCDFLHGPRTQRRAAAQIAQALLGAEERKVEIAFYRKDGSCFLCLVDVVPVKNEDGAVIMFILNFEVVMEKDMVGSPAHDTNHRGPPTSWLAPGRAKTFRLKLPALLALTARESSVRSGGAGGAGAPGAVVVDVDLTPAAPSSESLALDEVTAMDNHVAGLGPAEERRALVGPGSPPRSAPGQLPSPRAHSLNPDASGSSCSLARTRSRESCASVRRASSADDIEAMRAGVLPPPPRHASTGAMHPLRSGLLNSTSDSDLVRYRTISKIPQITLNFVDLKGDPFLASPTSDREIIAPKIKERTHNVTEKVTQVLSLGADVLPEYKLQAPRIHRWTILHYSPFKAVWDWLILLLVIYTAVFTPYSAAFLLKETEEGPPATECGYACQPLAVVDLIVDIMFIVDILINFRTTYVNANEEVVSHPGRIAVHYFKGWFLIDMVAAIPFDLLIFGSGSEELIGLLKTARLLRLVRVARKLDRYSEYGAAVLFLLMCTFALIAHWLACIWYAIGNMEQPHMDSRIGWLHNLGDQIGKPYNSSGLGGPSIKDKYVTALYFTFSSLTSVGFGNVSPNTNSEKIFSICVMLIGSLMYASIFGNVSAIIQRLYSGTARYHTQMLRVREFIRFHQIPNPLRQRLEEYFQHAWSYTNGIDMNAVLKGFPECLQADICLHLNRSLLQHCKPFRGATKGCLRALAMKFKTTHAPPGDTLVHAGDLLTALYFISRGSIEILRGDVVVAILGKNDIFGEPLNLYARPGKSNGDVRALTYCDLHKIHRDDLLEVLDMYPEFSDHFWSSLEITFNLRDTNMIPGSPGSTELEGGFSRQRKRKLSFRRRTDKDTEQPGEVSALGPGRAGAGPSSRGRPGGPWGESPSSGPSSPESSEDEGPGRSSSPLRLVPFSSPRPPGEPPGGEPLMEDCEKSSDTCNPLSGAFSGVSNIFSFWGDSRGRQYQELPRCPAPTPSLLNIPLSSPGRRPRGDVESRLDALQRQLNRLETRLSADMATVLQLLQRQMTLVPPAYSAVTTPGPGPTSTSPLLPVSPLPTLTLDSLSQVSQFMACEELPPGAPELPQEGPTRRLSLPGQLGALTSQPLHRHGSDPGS
row,Compound,"hERG current change (%, negative = inhibition) at 1uM [%]"
1,COc1cccc(CNC(=O)CCC2CCCN(Cc3cc(Cl)ccc3O)C2)c1 (stereo not drawn),-20
2,Cc1cc(NCc2ccco2)nc(N2CCC(C(=O)NC3CCCCC3)CC2)n1,-63.6
3,CCN1CCC(N2CCN(c3ccc(Cl)cc3)CC2)CC1,10.7
4,Cc1cc(C)cc(NC(=O)Cn2nnc(C(=O)NCc3ccccc3Cl)c2N)c1,13.6
5,CCC(CC)NCCOC(=O)c1ccc([N+](=O)[O-])cc1,-3.41
6,COc1ccc(C(=O)NC(=S)N2CC(C)OC(C)C2)cc1OC (stereo not drawn),7.44
7,Cc1nc2ccccc2c(=O)n1Cc1ccc([N+](=O)[O-])cc1,-64.8
8,CC(C)CCC(CCNCc1ccccn1)c1ccc2c(c1)OCO2.Cl (stereo not drawn),-79.1
9,CCOC(=O)C1(CCc2ccccc2)CCN(Cc2ccc(OC)cc2)CC1,-86.9
10,COc1ccc(CNC(=O)c2cc3c(=O)n4ccccc4nc3n(Cc3cccnc3)c2=N)cc1,-32.6
11,Cc1cccc(NC(=O)c2c(F)c(F)c(F)c(F)c2F)c1,-0.482
12,CCOC(=O)C1(Cc2ccc(Cl)cc2)CCN(C(C)Cc2ccc(O)c(OC)c2)CC1 (stereo not drawn),-7.39
13,COCc1cc(=O)[nH]c(Nc2nc(C)c3ccccc3n2)n1,6.35
14,COC(=O)c1[nH]c2ccc(Br)cc2c1NC(=O)CN1CCCCC1CCO (stereo not drawn),5.4
15,c1ccc(Cc2noc(CN3CCN(C4CCc5ccccc5C4)CC3)n2)cc1 (stereo not drawn),-76.1
16,CCCCNC(=O)C1CCCN1C(=O)Nc1ccccc1 (stereo not drawn),0.208
17,C(=C\CSc1nnnn1-c1ccccc1)/CSc1nnnn1-c1ccccc1,0.568
18,O=Cc1cn(Cc2ccc(F)cc2)c2ccccc12,14.4
19,CCCCN1C(=N)C(CC)(CC)C(=O)NC1=O.Cl,27.4
20,O=C(CN1CCN(S(=O)(=O)N2CCCCC2)CC1)Nc1ccc(Br)cc1,2.87
21,COc1ccc(OCc2cc(C(=O)N(C)CC3CCCCO3)no2)c(Cl)c1 (stereo not drawn),-1.77

row,Compound,"hERG current change (%, negative = inhibition) at 1uM [%]"
1,COc1cc(C(=O)N2CCN(CCCc3ccccc3)CC2)cc(OC)c1OC,3.21
2,CCCN1CCN(C(=S)Nc2ccc([N+](=O)[O-])cc2)CC1,-11
3,O=c1nc(-c2ccccc2)cc(C(F)(F)F)[nH]1,21.3
4,COc1ccc(S(=O)(=O)N(C)CC(=O)Nc2ccccc2SC)cc1Cl,11.6
5,CCOc1ccc(N2C(=O)CC(N3CCc4ccccc43)C2=O)cc1 (stereo not drawn),5.06
6,OCCC1CN(Cc2cccn2-c2nccs2)CCN1CCc1ccccc1 (stereo not drawn),-57.1
7,COc1cc(-c2nc3n(n2)C(c2ccncc2)C2=C(CCCC2=O)N3)cc(OC)c1OC (stereo not drawn),26
8,O=C(CCc1nc2cccnc2n1Cc1ccccc1)NCCc1ccc(Cl)cc1,-65.2
9,COc1ccc(/C=N/N2CCN(C3c4ccccc4-c4ccccc43)CC2)cc1OC,12.9
10,O=C(CN1CCN(c2ccc([N+](=O)[O-])cc2)CC1)c1ccccc1,-9.94
11,CCCCN(CCCC)CCNC(=O)CN1C(=O)CSc2ccc(S(=O)(=O)N3CCOCC3)cc21,-3.76
12,O=C(c1cc([N+](=O)[O-])ccc1N1CCCCC1)N1CCCCC1,-6.51
13,COc1ccc(NC(=O)CCCn2cc([N+](=O)[O-])cn2)cc1,1.91
14,CCn1nc(C(=O)NNC(=O)c2ccccc2OCc2c(C)noc2C)c2ccccc2c1=O,9.55
15,Cc1cc(N2CCN(c3ccccc3)CC2)n2ncnc2n1,-7.73
16,CC1CCN(CC(O)COc2ccc(F)cc2)CC1 (stereo not drawn),-13.3
17,COc1ccc(NC(=O)NCCCN2CCC(Cc3ccccc3)CC2)cc1,-82.2
18,COc1ccc(NC(=O)CN2CCN(c3ccc(F)cc3)CC2)cc1,7.86
19,CCOc1ccc(NC(=O)CN2CCN(CC(=O)Nc3cccc(F)c3)CC2)cc1,-97.2
20,CCCc1cc(=O)n2[nH]c(NCc3c(F)cccc3Cl)nc2n1,12.7
21,O=C(NCc1ccc(F)cc1)c1c2c(nc3ccccc13)CCN(Cc1ccccc1)C2,0.811

row,Compound,"hERG current change (%, negative = inhibition) at 1uM [%]"
1,Cc1ccc2cc(CN(CCN(C)C)C(=O)Nc3ccc(Cl)cc3)c(=O)[nH]c2c1,-20.7
2,CCOc1ccc(C(=S)N2CCN(C)CC2)cc1,-84.3
3,O=C(NCc1ccc(F)cc1)C1CCN(C(=O)NCc2ccccc2)CC1,19.1
4,CCOC(=O)c1c(NC(=O)Cc2ccccc2)sc2c1CCN(CC)C2.Cl,-18.3
5,O=C(CCc1nnc2n(CCc3ccccc3)c(=O)c3ccccc3n12)NCCCN1CCCCC1,-9.25
6,CCCCN(CCCC)/C(N)=N/c1nc(C)cc(C)n1,-51.8
7,O=C(O)CC(NC(=S)NCc1ccccc1)C(=O)O (stereo not drawn),-7.52
8,CCn1nc(C)cc1C(=O)Sc1cccc(Cl)c1,10.9
9,COc1ccc(CNc2nc3c(c(=O)n(Cc4ccc(Br)cc4)c(=O)n3C)n2C)cc1,-10.5
10,Cc1ccc2nc(SCC(=O)N3CCCCC3)nc(=O)n2c1,12.4
11,O=S1(=O)[C@H]2C[C@@H]3C=C[C@]2(CN1Cc1ccc(C(F)(F)F)cc1)O3,4.34
12,C=CCN1C(=O)C(CC(=O)NCC)SC1=Nc1ccccc1CC (stereo not drawn),11.7
13,O=C(NCCN1CCN(Cc2ccc([N+](=O)[O-])cc2)CC1)C(=O)Nc1ccccc1,-53.8
14,O=C(NCCc1ccccc1)c1ccc(Cl)nc1,18
15,O=C(Cc1ccc(NS(=O)(=O)c2cccc(C(F)(F)F)c2)cc1)NCCN1CCOCC1,5.88
16,CCOC(=O)C1=C(OCc2ccc(Cl)cc2)C2C=C(C)C=CC2N=C1 (stereo not drawn),-18.1
17,O=C(NCc1ccncc1)c1cc(S(=O)(=O)N2CCOCC2)c(Cl)cc1Cl,12.6
18,Cc1ccc([N+](=O)[O-])c(OCCCN2CCCCCC2)c1.O=C(O)C(=O)O,-14.5
19,Fc1ccc(Cn2nnc(-c3ccc(Cl)cc3)n2)cc1,11.5
20,CCCCCC(=O)Nc1cccc(-c2nc3ncccc3o2)c1,0.93
21,Cc1cccc2cc(-c3nc4c(C)cccn4c3NCc3ccco3)c(=O)[nH]c12,2.58

row,Compound,"hERG current change (%, negative = inhibition) at 1uM [%]"
1,O=C(NCCCCc1ccccc1)Nc1cccc(F)c1,4.51
2,COc1ccc(S(=O)(=O)N2CCCCC2)cc1NC(=O)c1ccc([N+](=O)[O-])o1,12.4
3,COc1ccc(CCNCc2cc3ccc(C)cc3[nH]c2=O)cc1OC,-53.5
4,CCOC(=O)c1cnc2c(C)cccc2c1NCc1ccco1,-45.3
5,COc1ccc(CCNCC(O)COc2ccc(Cl)cc2)cc1OC.Cl (stereo not drawn),-56
6,COc1ccc(N2CC(C(=O)Nc3ccccc3N3CCCC3)CC2=O)c(OC)c1 (stereo not drawn),8.29
7,COc1ccc(N2CCN(C(=O)C3CCCN(S(=O)(=O)c4cccc5cccnc45)C3)CC2)cc1 (stereo not drawn),5.91
8,Cc1csc(N(C)C(=O)CSc2nnc(COc3ccccc3C)o2)n1,6.62
9,Cn1nc(C(F)(F)F)c2cc(C(=O)N3CCOCC3)sc21,5.87
10,CCOC(=O)C(OC(=O)c1sc(=S)n(C)c1C)C(C)=O (stereo not drawn),18
11,O=C(/C=C/c1ccccc1)N1CCN(c2ccccn2)CC1,-3.17
12,O=C(N=C1SCC(=O)N1c1ccccc1)c1ccco1,-1.23
13,Cc1cc(OCC(=O)NC2CCN(Cc3ccccc3)CC2)c2c(C)c(C)c(=O)oc2c1,7.38
14,O=C(CCCCCn1c(SCC(=O)c2ccccc2)nc2ccccc2c1=O)NCc1ccco1,14.7
15,Cc1ccc(Cl)c2sc(N3CCN(C(=O)c4ccco4)CC3)nc12,-0.903
16,Cc1cc(C)cc(-c2nnc(SCC(=O)c3ccc4c(c3)OCCO4)o2)c1,16
17,CCOC(=O)N1CCC(N2C(=O)c3ccccc3C2Nc2c(C)cccc2C)CC1 (stereo not drawn),-57.6
18,COc1ccc(C(=O)NC(=S)NCc2ccco2)cc1,15
